# What was measured:
# [1] = test system: Madurella mycetomatis MM55; test: percent growth relative to solvent control; higher = less inhibition, active = 20 or less; settings: 100 µM; 7 days
# [2] = test system: Madurella mycetomatis MM55; settings: 7 days
# [3] = test system: Madurella mycetomatis MM55; test: IC90; higher = less potent; settings: 7 days
SMILES,percent growth [1],IC50 [2],IC90 [3]
Cc1nn(Cc2ccccc2)c(Cl)c1C(=O)NC1CCCCCC1,91.1% (inactive),–,–
CC1COC(Cn2cncn2)(c2ccc(Oc3ccc(Cl)cc3)cc2Cl)O1 (centres undefined),0.489% (active),–,–
CO/N=C(\C(=O)OC)c1ccccc1CO/N=C(\C)c1cccc(C(F)(F)F)c1,0.385% (active),1.05 µM,28.1 µM
CCc1nn(C)c(C(=O)NCc2ccc(Oc3ccc(C)cc3)cc2)c1Cl,46.6% (inactive),–,–
O=C1O[C@@H](COc2ccon2)CN1c1cc(F)c(C2=CCN(Cc3ccccc3)CC2)c(F)c1,20.9% (inactive),–,–
Nc1c2c(nc3sc4c(c13)CCCC4)CCCC2,-0.0392% (active),9.7 µM,16.4 µM
Cc1nn(C)c(C)c1NS(=O)(=O)c1c(Cl)cc(-c2ccnc(N3CCNCC3)c2)cc1Cl,86% (inactive),–,–
CC1(C)OB(O)c2ccc(C3=NOC(c4cc(Cl)c(F)c(Cl)c4)(C(F)(F)F)C3)cc21 (centres undefined),-0.6% (active),11.7 µM,19.4 µM
CO[C@@H]1CN(c2ccc(C#CC3(O)CN4CCC3CC4)c(Cc3ccccc3)n2)C[C@H]1O (some centres undefined),81.3% (inactive),–,–
CC(C)(C)C(O)C(Oc1ccc(-c2ccccc2)cc1)n1cncn1 (centres undefined),-0.373% (active),–,–
CO/C=C(/C(=O)OC)c1ccccc1Oc1cc(Oc2ccccc2C#N)ncn1,1.6% (active),0.6 µM,20.4 µM
Cc1cc(C2=NOC(c3cc(Cl)c(F)c(Cl)c3)(C(F)(F)F)C2)ccc1C(=O)NCc1ccc2c(c1)C(C)(C)OB2O (centres undefined),124% (inactive),–,–
Cc1cccc(C(=O)Nc2ccnc(N(C)C3CCN(CC(C)C)CC3)c2)c1,1.78% (active),26.2 µM,53.4 µM
O=C1O[C@@H](CO)CN1c1cc(F)c(C2=CCN(Cc3ccccc3)CC2)c(F)c1,70.2% (inactive),–,–
